Laboratory results published in PubChem BioAssay.
Active and inactive are the calls of the source. Unless noted, the rule behind the calls is not given here.

Columns and labels:
[1] = anti-His antibody binders, primary screen, artefact control for SMM control protein annotation, biochemical, small-molecule microarray, 635 nm fluorescence (AID 1128); settings: anti-His Alexa647 antibody binding, higher = more signal;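 note: score merges feature fluorescence with signal-to-noise for each printed compound spot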
[2] = tested on: Human papillomavirus type 1a E7 protein (residues 1-88); assay: HPV1a E7 small-molecule binders, primary screen, biochemical, small-molecule microarray, residues 1-88, 635 nm (AID 1129); settings: small-molecule microarray binding, fluorescence 635 nm; higher = more signal
[3] = molecular target: Focal adhesion kinase 1 (Homo sapiens) (UniProt Q05397); assay: small-molecule microarray binders of FAK, primary screen, biochemical, 635/667 nm fluorescence, BSA, DTT (AID 1130); settings: PTK2 binding, 635 nm fluorescence, higher = more signal;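 note: composite of spot emission at 667 nm and signal to noise over triplicate slides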
[4] = tested on: Fibrinogen (Alexa647-labelled); assay: fibrinogen binders on compound microarrays, profiling panel, artefact control for SMM control-protein annotation, biochemical, small-molecule microarray, 635/667 nm fluorescence (AID 1131); settings: fibrinogen-A647 binding fluorescence, higher = more signal;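 note: z-score merges 667 nm fluorescence with per-spot signal-to-noise over triplicate slides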
[5] = molecular target: Follistatin (Homo sapiens) (UniProt P19883); assay: follistatin binders on small-molecule microarrays, primary screen, biochemical, small-molecule microarray, 635/667 nm fluorescence (AID 1132); settings: FST binding, 635 nm fluorescence, higher = more signal
[6] = molecular target: Fibroblast growth factor 2 (Homo sapiens) (UniProt P09038); assay: FGF2 binders on small-molecule microarrays, primary screen, biochemical, small-molecule microarray, 635/667 nm fluorescence (AID 1133); settings: small-molecule microarray binding, FGF2, fluorescence 635/667; higher = more signal
[7] = mitochondrial membrane potential change in A549 cells, profiling panel, cell-based, JC-1 fluorescence, basal, 24 h, 100 nL (AID 1138); settings: higher = more signal;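 note: A549 lung adenocarcinoma cells under basal conditions with no added stimulus; test concentration not given here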
Lefty1 = Lefty1 binders on small-molecule microarrays, primary screen, biochemical, small-molecule microarray, 635/667 nm fluorescence (AID 1139); settings: small-molecule microarray binding, fluorescence 635/667; higher = more signal
[8] = tested on: wheat germ agglutinin (Triticum aestivum), Alexa647-labelled; assay: wheat germ agglutinin binders on compound microarrays, profiling panel, artefact control for SMM control-protein annotation, biochemical, small-molecule microarray, 635/667 nm fluorescence (AID 1140); settings: WGA-A647 binding, 635 nm fluorescence, higher = more signal;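 note: score merges 667 nm feature emission with signal to noise over triplicate slides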
[9] = molecular target: Luciferin 4-monooxygenase (Photinus pyralis) (UniProt P08659); assay: firefly luciferase enzyme inhibitors, primary screen, biochemical, luminescence, purified enzyme, 2006 set (AID 1141); settings: SteadyGlo luminescence, 30 min, higher = more signal, called active from +8 up or from −8 down;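 note: cell-free assay with purified firefly luciferase at 100 ng per well in PBS; test concentration not given here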
[10] = tested on: Wnt5a (protein binding on small-molecule microarray); assay: Wnt5a binders on small-molecule microarray, primary screen, biophysical, 635/667 nm fluorescence (AID 1142); settings: 635 nm fluorescence, higher = more signal;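 note: fluorescence read at 667 nm with signal to noise per printed feature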
[11] = cell viability in Huh7 cells, primary screen, cytotoxicity control for HCV replication inhibitor project, CellTiter-Glo luminescence, basal, 48 h (AID 1143); settings: Huh7 HCV replicon, higher = more signal, called active from +8 up or from −8 down;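 note: Huh7 hepatoma cells carrying a hepatitis C replication reporter with no stimulus; test concentration not given here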
[12] = P. aeruginosa biofilm formation inhibitors, primary screen, PAO1 strain, BacTiter-Glo luminescence, LB-PBS (AID 1144); settings: 12 h, higher = more signal
[13] = CREB reporter modulators without forskolin, primary screen, cell-based, PC12, CRE-LacZ reporter, unstimulated (AID 1145); settings: no forskolin, luminescence, 4.5 h, higher = more signal, called active from +8 up or from −8 down
[14] = CREB reporter modulators under forskolin, primary screen, cell-based, PC12, CRE-LacZ reporter, forskolin-stimulated (AID 1146); settings: luminescence, 4.5 h, higher = more signal, called active from +8 up or from −8 down;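 note: PC12 cells with 6xCRE LacZ reporter stimulated by forskolin 10 µM; beta-galactosidase reporter signal reflecting CREB driven transcription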
[15] = molecular target: Streptavidin (Streptomyces avidinii) (UniProt P22629); assay: streptavidin binders on small-molecule microarray, primary screen, artefact control for SMM compound annotation, biophysical, 635/667 nm fluorescence (AID 1147); settings: streptavidin binding, higher = more signal;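 note: signal reflects streptavidin binding to arrayed compounds as a control protein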
[16] = small-molecule binders of probe aInhba, primary screen, biochemical, small-molecule microarray, 635/667 nm fluorescence (AID 1148); settings: higher = more signal;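 note: score merges 667nm spot fluorescence with signal-to-noise for antibody binding to printed compounds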
Torsin-1A (Homo sapiens) [17] = molecular target: Torsin-1A (Homo sapiens) (UniProt O14656); assay: torsin A binders from cell lysate, primary screen, small-molecule microarray, wild-type, 635/667 nm (AID 1149); settings: COS7 hTOR1A-WT lysate, 635 nm fluorescence, higher = more signal
Torsin-1A (Homo sapiens) [18] = molecular target: Torsin-1A (Homo sapiens) (UniProt O14656); assay: small-molecule binders of mutant TOR1A in lysate, primary screen, cell lysate, small-molecule microarray, COS7 lysate, 635/667 nm fluorescence (AID 1150); settings: COS7 hTOR1A mutant lysate, 635 nm fluorescence, higher = more signal;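 note: score pools 667 nm emission and signal to noise measuring lysate protein binding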
[19] = tested on: Sonic hedgehog protein (Shh); assay: small-molecule binders of Shh protein, primary screen, biochemical, small-molecule microarray, 635/667 nm fluorescence (AID 1151); settings: small-molecule microarray binding, 635 nm fluorescence; higher = more signal;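 note: Shh protein binding to compounds spotted on small-molecule microarray slides; score combines spot fluorescence intensity with signal-to-noise across triplicate slides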

Luciferin 4-monooxygenase (Photinus pyralis), sequence (P08659 whole entry, looked up): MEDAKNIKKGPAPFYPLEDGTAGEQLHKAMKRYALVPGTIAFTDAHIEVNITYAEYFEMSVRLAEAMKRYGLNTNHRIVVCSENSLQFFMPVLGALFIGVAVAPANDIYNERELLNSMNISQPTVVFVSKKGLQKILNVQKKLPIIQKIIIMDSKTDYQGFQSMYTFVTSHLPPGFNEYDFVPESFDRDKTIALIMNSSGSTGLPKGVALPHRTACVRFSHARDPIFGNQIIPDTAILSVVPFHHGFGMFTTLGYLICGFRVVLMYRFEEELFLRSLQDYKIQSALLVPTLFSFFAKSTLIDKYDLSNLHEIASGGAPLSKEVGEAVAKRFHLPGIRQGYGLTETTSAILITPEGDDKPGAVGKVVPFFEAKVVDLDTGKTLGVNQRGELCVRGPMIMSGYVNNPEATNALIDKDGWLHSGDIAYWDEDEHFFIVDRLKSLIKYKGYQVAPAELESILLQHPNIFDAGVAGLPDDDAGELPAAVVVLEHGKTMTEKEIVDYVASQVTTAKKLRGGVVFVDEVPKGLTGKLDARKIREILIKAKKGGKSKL
Fibroblast growth factor 2 (Homo sapiens), sequence (P09038 whole entry, looked up): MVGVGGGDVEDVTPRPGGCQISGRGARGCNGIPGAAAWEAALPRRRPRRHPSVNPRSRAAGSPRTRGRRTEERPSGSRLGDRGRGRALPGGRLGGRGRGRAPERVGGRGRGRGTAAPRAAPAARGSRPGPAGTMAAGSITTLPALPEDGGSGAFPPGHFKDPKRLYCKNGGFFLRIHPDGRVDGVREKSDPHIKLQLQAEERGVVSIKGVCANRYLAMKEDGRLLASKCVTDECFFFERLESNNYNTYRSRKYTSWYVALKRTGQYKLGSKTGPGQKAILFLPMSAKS
Focal adhesion kinase 1 (Homo sapiens), sequence (Q05397 whole entry, looked up): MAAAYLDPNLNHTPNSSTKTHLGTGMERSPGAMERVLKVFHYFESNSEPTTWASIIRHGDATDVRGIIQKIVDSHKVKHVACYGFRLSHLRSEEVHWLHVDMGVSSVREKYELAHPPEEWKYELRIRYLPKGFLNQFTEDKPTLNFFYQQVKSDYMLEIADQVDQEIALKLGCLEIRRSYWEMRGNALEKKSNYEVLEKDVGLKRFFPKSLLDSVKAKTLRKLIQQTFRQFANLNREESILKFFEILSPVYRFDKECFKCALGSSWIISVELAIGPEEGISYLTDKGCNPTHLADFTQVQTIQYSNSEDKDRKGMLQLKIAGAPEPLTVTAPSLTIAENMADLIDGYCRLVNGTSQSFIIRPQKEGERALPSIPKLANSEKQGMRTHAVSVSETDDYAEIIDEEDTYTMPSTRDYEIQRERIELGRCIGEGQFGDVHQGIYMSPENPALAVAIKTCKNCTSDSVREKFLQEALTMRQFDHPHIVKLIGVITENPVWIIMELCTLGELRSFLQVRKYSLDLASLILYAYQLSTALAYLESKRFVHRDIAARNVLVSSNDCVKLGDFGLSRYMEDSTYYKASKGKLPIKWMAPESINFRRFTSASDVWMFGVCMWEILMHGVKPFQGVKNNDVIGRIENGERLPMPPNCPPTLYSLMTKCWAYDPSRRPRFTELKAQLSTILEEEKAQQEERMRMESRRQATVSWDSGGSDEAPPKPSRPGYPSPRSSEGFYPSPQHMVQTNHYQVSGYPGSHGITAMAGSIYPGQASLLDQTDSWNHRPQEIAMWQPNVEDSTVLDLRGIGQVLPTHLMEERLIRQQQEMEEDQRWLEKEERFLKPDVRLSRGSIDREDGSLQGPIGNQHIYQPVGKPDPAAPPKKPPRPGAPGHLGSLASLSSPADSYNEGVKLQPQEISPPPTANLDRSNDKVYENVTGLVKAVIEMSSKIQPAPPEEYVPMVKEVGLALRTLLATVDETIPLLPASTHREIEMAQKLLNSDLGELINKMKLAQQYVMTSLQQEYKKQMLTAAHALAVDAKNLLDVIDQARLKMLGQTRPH
Torsin-1A (Homo sapiens), sequence (O14656 whole entry, looked up): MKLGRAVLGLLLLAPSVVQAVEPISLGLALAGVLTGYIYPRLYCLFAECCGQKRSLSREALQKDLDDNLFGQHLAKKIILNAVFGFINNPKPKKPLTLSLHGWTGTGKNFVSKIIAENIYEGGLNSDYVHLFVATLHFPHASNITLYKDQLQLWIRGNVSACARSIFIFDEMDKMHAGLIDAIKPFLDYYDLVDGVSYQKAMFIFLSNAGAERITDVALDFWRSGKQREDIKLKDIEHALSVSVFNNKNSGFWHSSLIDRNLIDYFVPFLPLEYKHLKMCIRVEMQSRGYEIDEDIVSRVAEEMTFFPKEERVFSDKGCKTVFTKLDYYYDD
Streptavidin (Streptomyces avidinii), sequence (P22629 whole entry, looked up): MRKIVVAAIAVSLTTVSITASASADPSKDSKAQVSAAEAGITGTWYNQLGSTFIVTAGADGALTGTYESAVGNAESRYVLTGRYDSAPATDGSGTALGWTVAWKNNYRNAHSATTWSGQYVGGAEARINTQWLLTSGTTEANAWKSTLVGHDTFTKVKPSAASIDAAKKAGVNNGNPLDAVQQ
Follistatin (Homo sapiens), sequence (P19883 whole entry, looked up): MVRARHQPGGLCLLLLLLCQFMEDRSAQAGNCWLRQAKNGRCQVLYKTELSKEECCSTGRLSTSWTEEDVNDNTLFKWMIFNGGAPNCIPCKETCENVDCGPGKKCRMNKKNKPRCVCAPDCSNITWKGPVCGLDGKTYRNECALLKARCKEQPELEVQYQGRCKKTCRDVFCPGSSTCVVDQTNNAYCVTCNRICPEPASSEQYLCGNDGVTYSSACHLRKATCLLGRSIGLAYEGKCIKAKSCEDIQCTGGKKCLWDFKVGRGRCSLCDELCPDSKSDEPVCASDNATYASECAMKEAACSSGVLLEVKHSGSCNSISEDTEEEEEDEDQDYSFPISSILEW

Compound | composite z-score [1] | composite z-score [2] | composite z-score [3] | composite z-score [4] | composite z-score [5] | composite z-score [6] | z-score [7] | composite z-score (Lefty1) | composite z-score [8] | z-score [9] | composite z-score [10] | z-score [11] | z-score [12] | z-score [13] | z-score [14] | composite z-score [15] | composite z-score [16] | composite z-score (Torsin-1A (Homo sapiens) [17]) | composite z-score (Torsin-1A (Homo sapiens) [18]) | composite z-score [19]
CC(=O)OCC1C2CC[C@H]3C(OCc4ccc(F)cc4C(F)(F)F)OC[C@]4(C)[C@H]3C2=C(CN4C(=O)OC(C)(C)C)[C@H](C)C1COC(C)=O (stereo not given in full) | 1.14 | -0.267 | 0.0527 | 0.783 | -0.603 | -1.66 | 1.71 | -0.372 | 0.517 | 1.62 (inactive) | 1.21 | -1.87 (inactive) | -0.212 (inactive) | 0.0075 (inactive) | 1.85 (inactive) | 1.16 | 0.196 | -0.172 | 1.67 | -1.24
O=C(NCCN1CCOCC1)[C@@H]1c2ccccc2C(=O)N(Cc2ccc(OC(F)(F)F)cc2)[C@H]1c1ccc(CO)cc1 | 1.97 | 0.292 | 0.022 | -0.419 | 0.0596 | -1.23 | 2.22 | -0.332 | -0.109 | -0.408 (inactive) | 0.0235 | -0.281 (inactive) | -0.0358 (inactive) | 0.558 (inactive) | 0.338 (inactive) | -0.119 | -0.0762 | -0.282 | 0.459 | -0.0784
CC(C)C(O)C1C=CC2C(=O)NC(=O)C2N1Nc1ccccn1 (stereo not given) | 1.25 | 0.218 | -0.0716 | 0.285 | 0.712 | 0.0205 | 0.44 | 0.129 | 0.169 | -0.362 (inactive) | 0.122 | 0.813 (inactive) | -0.248 (inactive) | -0.143 (inactive) | 0.219 (inactive) | 0.0669 | -0.0421 | 0.238 | 0.407 | -0.212
CN(C)c1ccc(C(O)C2C=CC3C(=O)N(Cc4ccccc4)C(=O)C3N2n2cnnc2)cc1 (stereo not given) | 0.108 | 0.115 | -0.535 | 0.32 | 0.225 | 0.239 | -0.269 | -0.231 | 0.0743 | -1.66 (inactive) | -0.347 | 0.166 (inactive) | -1.85 (inactive) | -1.09 (inactive) | -0.607 (inactive) | 0.143 | -0.149 | 0.131 | -0.243 | -0.11
NC(=O)N1C(=O)C2C(C1=O)C1C=C(CCCO)C2C(c2ccc(CN3CCCC3)cc2)N1Cc1sc2ccccc2c1Cl (stereo not given) | 0.17 | 0.1 | 0.39 | -0.109 | 0.301 | -0.145 | 0.947 | -0.131 | 0.394 | -0.286 (inactive) | -0.24 | -3.46 (inactive) | 0.386 (inactive) | -0.0602 (inactive) | -1.08 (inactive) | 0.558 | -0.268 | -0.174 | 0.823 | 0.287
C=CC[C@@]1(C(=O)OC)N=C(c2ccc(OCCCO)cc2)O[C@@H]1c1ccccc1N=[N+]=[N-] | 2.37 | 1.24 | 0.568 | 0.159 | 1.41 | 1.66 | 0.311 | 0.53 | 0.874 | -6.39 (inactive) | 0.938 | -3.5 (inactive) | -1.57 (inactive) | 1.79 (inactive) | -0.775 (inactive) | -0.195 | 0.286 | 0.288 | 0.672 | 2.02
C=CCN1C(=O)[C@@]2(O[C@@H](CCn3cc([C@H](O)c4ccccc4)nn3)[C@H]([Si](C)(C)c3ccc(OC)cc3)[C@H]2C)c2cc(N3C(=O)c4cccc5cccc3c45)ccc21 | 0.338 | -0.526 | -0.204 | -0.295 | -0.638 | -0.722 | 1.36 | -0.475 | -0.22 | -0.0152 (inactive) | -0.654 | -3.71 (inactive) | -0.119 (inactive) | 9.39 (active) | -0.592 (inactive) | -0.253 | -0.128 | -0.488 | -0.462 | -0.339
COC(=O)[C@@]1(Cc2ccc(F)cc2)[C@H]2c3cc(C(=O)N(C)C)n(C)c3C[C@H]2CN1C(=O)c1ccccc1 | 2.58 | 0.372 | 0.154 | -0.0862 | -0.524 | 0.263 | 0.239 | -0.795 | 0.229 | 0.053 (inactive) | 0.418 | -0.771 (inactive) | -0.259 (inactive) | 0.0007 (inactive) | -0.339 (inactive) | 0.069 | 0.395 | -0.0772 | 0.814 | -0.34
Cc1ccc(F)cc1S(=O)(=O)N[C@H]1CCN(Cc2ccc(OC(C)C)cc2)C1 | 0.6 | -0.296 | -0.198 | -0.71 | 0.855 | 0.157 | 1.3 | 1.1 | -0.6 | -0.557 (inactive) | -0.223 | -3.11 (inactive) | 0.434 (inactive) | 1.4 (inactive) | -0.592 (inactive) | -0.48 | -0.0963 | 0.149 | -0.0115 | 1.75
COC(=O)[C@@]1(Cc2ccc(F)cc2)[C@H]2c3cc(C(=O)N4CCCC4)n(Cc4ccccn4)c3C[C@H]2CN1C(=O)c1ccccc1 | 1.58 | 1.25 | 1.01 | 0.903 | 0.37 | -0.453 | -0.0238 | -0.2 | -0.128 | 1.1 (inactive) | 0.739 | -1.56 (inactive) | 0.261 (inactive) | 0.966 (inactive) | 1.35 (inactive) | 0.498 | 0.522 | -0.578 | 0.738 | -0.138
